High-throughput results from PubChem.
hgDAF12 agonist – activates the H. glycines DAF-12 receptor ligand-binding domain. 370,000 tested, 1.8% active. activation, % at 6.8 µM. AID 687014. HEK293 GAL4-hgDAF12 UAS-luciferase reporter, agonist luminescence; normalized to butyrate control;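 active = activation above a cutoff set at the mean of all screened compounds plus 3 SD, cut at about 10% in these data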;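 note: 0% = DMSO wells and 100% = sodium butyrate wells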
DAX1 inh-1 – DAX1 (NR0B1) inhibition, primary screen; 370,000 tested, 1.1% active; AID 652010; inhibition, % at 6.8 µM; HEK293T StAR-luciferase reporter, SF-1/DAX-1 repression relief;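 active = inhibition above the mean over all tested compounds plus 3 SD, cut at about 3.6% in these data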;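 note: 0% = DAX-1 cells with DMSO and 100% = cells lacking DAX-1 with DMSO; higher inhibition means more luminescence from relief of DAX-1 repression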
DAX1 inh-2 – inhibitors of human orphan nuclear receptor DAX1 (NR0B1); 340,000 tested, 0.99% active; HEK293 Gal4-DAX1 luciferase reporter, luminescence; P51843; inhibition, % at 6.75 µM; AID 504766;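 active = inhibition above the mean over all tested compounds plus 3 SD, cut at about 4.2% in these data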;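 note: 0% = DAX1-transfected cells with DMSO and 100% = empty-vector control cells with DMSO; inhibition shows as a rise in luminescence from relieved DAX1 repression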
Target sequence (P51843 207-470 limits assumed): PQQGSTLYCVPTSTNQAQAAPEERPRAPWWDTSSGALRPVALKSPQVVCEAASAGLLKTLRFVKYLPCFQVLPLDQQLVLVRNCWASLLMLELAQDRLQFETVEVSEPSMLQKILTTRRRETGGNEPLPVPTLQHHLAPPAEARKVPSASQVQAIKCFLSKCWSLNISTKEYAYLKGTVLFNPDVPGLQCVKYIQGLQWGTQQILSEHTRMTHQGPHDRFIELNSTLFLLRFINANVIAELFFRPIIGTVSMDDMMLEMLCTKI
ssDAF12 agonist – S. stercoralis DAF-12 activation, primary screen | HEK293 ssDAF-12/GRIP1 lit1-tk-luc reporter, luminescence; % of 3 µM dafachronic acid response | activation, % at 6.8 µM | 370,000 tested, 1% active;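 active = activation above the mean over all tested compounds plus 3 SD, cut at about 0.9% in these data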;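 note: 0% = DMSO-only wells and 100% = 3 µM delta7-dafachronic acid wells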
hcDAF-12 act – activators of H. contortus DAF-12 nuclear receptor; HEK293 hcDAF-12 lit1-tk-luc reporter, luminescence; 0% DMSO, 100% Δ7-dafachronic acid; activation, % at 6.8 µM; 370,000 tested, 1.4% active; AID 652067;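 active = activation above the mean of all tested compounds plus 3 SD, cut at about 5.5% in these data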;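 note: 100% = response to 3 µM Δ7-dafachronic acid high control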
Numbers without * were called inactive; . = no result shown. This is a sample that favours compounds with a hit; in the whole collection about 4.1% have one here.

SMILES	hgDAF12 agonist	DAX1 inh-1	DAX1 inh-2	ssDAF12 agonist	hcDAF-12 act
Cc1cc(C)cc(OCc2nnc(N)s2)c1	-2	0	3	0	-1
CCOC(=O)C(C)(C)Sc1nc2c(cnn2-c2ccc(F)cc2)c(=O)[nH]1	-5	0	1	-1	-1
O=C1NC(=S)S/C1=C\c1cc(Cl)ccc1Cl	3	3.7*	2	-1	2
Cc1ccc(C(=O)OCC(=O)NCc2ccco2)cc1C	-1	1	0	-1	1
Cc1ccc2nc(-c3cccc(Br)c3)c(Cc3cccc(Cl)c3)n2c1	10	7.3*	.	1	5
CCN(CC)CCCNC(=O)CC1Oc2ccccc2NC1=O (stereo not drawn)	3	0	.	-1	-2
O=C(CC(=O)c1ccccc1O)c1cccc(F)c1	.	.	0	.	.
CC[C@H]1C=C[C@@H](C(=O)NS(=O)(=O)c2ccc(C)cc2)N(C(C)=O)C1	-2	-1	.	-1	-1
CC(C)[C@H](NC(=O)c1ccccc1)C(=O)OCC(=O)NCc1ccc(F)cc1	0	-1	5.4*	-1	0
COc1cc(/C=N/NC(=O)c2cccnc2)cc2c1OCO2	1	4.1*	0	-2	1
O=C(Nc1ccc(Cl)cc1)C1=Cc2cc(Cl)ccc2OC1	-1	0	-1	-1	-1
COc1ccc(OC)c(NC(=O)CN2CCc3ccccc3C2)c1	-1	0	-1	-1	1
CCOc1ccc2nc(NC(=O)NC3CCCCC3)sc2c1	-1	0	0	-1	0
Cn1c(C(=O)NCc2ccc3c(c2)OCO3)cc2sccc21	1	-1	0	-1	6.2*
Cc1occc1-c1nnc(SCC(=O)N2CCCCC2C)o1 (stereo not drawn)	-2	0	-1	-1	0
O=C(NCCc1c[nH]c2ccccc12)c1cccc(S(=O)(=O)Nc2ccccc2Cl)c1	-5	0	0	1.1*	6.0*
COc1ccc(OC)c(NC(=O)c2cc3ccccc3cc2OC)c1	1	0	-2	-1	-1
CCOC(=O)CNC(=O)N(C)[C@H]1C[C@H]2c3[nH]c4c(-c5ccccc5)cccc4c3CCN2C(=O)[C@H]1[C@H](C)O	5	-1	.	-1	-2
N#C/C(=C\c1ccc(N2CCOCC2)o1)c1ccccc1	-2	0	-1	-2	-1
O=C(NCCSCc1ccccc1)c1ccccc1	-1	0	-1	-2	-1
COc1ccc(CCNC(=O)COc2ccc(N(C)S(=O)(=O)c3ccc(Cl)cc3)cc2)cc1	-1	0	2	-2	-2
CN(C)c1ccc(CN(C(=O)c2cc3ccccc3oc2=O)C2CCS(=O)(=O)C2)cc1 (stereo not drawn)	7	5.2*	1	0	2
Cc1nnc(NC(=O)c2cc3ccccc3o2)s1	7	1	2	0	4
O=C(N/N=C/c1ccc2c(c1)OCO2)c1cccnc1	5	0	1	0	0
C=CCN1C(=O)S/C(=C\c2ccc(N3CCOCC3)cc2C)C1=O	6	1	4.2*	-1	1
SMILES	hgDAF12 agonist	DAX1 inh-1	DAX1 inh-2	ssDAF12 agonist	hcDAF-12 act
C/C(Cn1cnc([N+](=O)[O-])n1)=N\NC(=O)c1ccc(F)cc1	4	1	-2	-1	-1
Cn1c(NCc2c(O)ccc3ccccc23)nc2ccccc21	1	0	-1	-1	0
COC(=O)[C@]12C[C@H](CC(=O)NCCCN3CCCC3=O)C(=O)N(Cc3ccc(Cl)cc3Cl)C1=C[C@H](C1CCCC1)O[C@@H]2C	-3	-1	.	-2	-1
CC(/C=N/NC(=O)CSc1nc2ccccc2n1C)=C\c1ccco1	0	0	1	0	6.0*
N#CC1(NC(=O)CSc2nc3ccccc3o2)CCCCC1	0	1	4.9*	-1	-2
CCOC(=O)[C@]12CCC=C1N(CCC1=CCCCC1)C(=O)[C@H](CC(=O)N1CCSCC1)C2	-2	4.1*	.	-1	-1
COc1ccc2nc(NC(=O)CSCc3c(C)noc3C)sc2c1	3	1	3	0	-1
CCCCN1CC(COCc2ccccc2)Oc2cccc(Sc3ccc(OC)c(OC)c3)c2S1(=O)=O (stereo not drawn)	3	4.2*	.	-1	1
CN[C@H]1C[C@H]2c3[nH]c4cccc(-c5cccc(C)c5)c4c3CCN2C(=O)[C@H]1[C@H](C)O	1	0	.	-2	-1
Clc1cccc(-c2ccc(-c3nc4ccccn4c3NCc3ccccc3)cc2)c1	7	1	0	1.8*	2
COc1ccc(C2c3c(oc4ccccc4c3=O)C(=O)N2c2ccc(C)cn2)cc1OC (stereo not drawn)	-1	1	5.0*	-1	-1
CCOC(=O)C1CCN(C(=O)c2cc3c(=O)n4ccccc4nc3s2)CC1	5	2	0	-1	6.4*
CC1CCN(c2ccccc2NC(=O)c2ccc(Br)o2)CC1	8	0	0	1.0*	-1
O=C(NCCc1ccccc1)c1ccc2nccnc2c1	11*	4.2*	-1	0	5
COc1ccc(/C=N/NC(=O)c2cc(C34CC5CC(CC(C5)C3)C4)[nH]n2)cc1OC	-2	0	-1	-2	-2
COc1cc2oc(-c3ccc(O)cc3)cc(=O)c2c(O)c1OC	3	-2	-2	-1	-2
CC(C)NC(=O)NC(=O)COC(=O)CCCSc1nc2ccccc2s1	-1	0	7.4*	0	0
Fc1cccc(Cl)c1CN1CCN(c2ncc(Cc3ccccc3)cn2)CC1	-1	0	.	-2	2
COc1ccc(CNC(=O)c2cccc(N3CCCC3=O)c2)cc1	2	0	0	1.2*	-2
CN(Cc1nc(-c2ccccc2)no1)C1CCOCC1	11*	1	4.8*	-1	2
Cc1cc(C)cc(Nc2ncc3c(n2)CCCC3=O)c1	10	3.9*	-1	0	5
O=C1NCCN/C1=C\C(=O)c1ccc(Br)cc1	11*	2	.	0	4
NC(=O)CSc1nc(N)c2c3c(sc2n1)CCCCC3	1	0	0	-1	-1
O=C(N1CCC(n2nc(-c3ccccc3)oc2=O)CC1)C1(c2ccccc2)CCCC1	-2	.	.	0	0
CC(C)c1ccc(/C=C/C(=O)N2CCOCC2)cc1	6	3	6.2*	0.9*	0
CC(O)CN=c1cc(-c2ccccc2)oc2ccc(Cl)cc12 (stereo not drawn)	11*	1	0	-1	4
N/C(=N/OC(=O)c1ccccc1Cl)c1nonc1N	12*	1	3	-1	0
Cc1cc(C)nc(Nc2n[nH]c(-c3ccccc3C)n2)n1	6	2	4.6*	-1	0
COc1ccc2nc3cc(Cl)ccc3c(Nc3cc(C(C)C)c(O)cc3C)c2c1	0	0	-1	-1	-2
